According to article PMC7862700, “An all-to-all approach to the identification of sequence-specific readers for epigenetic DNA modifications on cytosine”:

Assays:
Assay in all cases: DAPPL (digital affinity profiling via proximity ligation, sequencing); 10 mM Tris-HCl pH 7.5, 50 mM NaCl, 1 mM DTT, 4% glycerol, room temperature, 30 min; GST-TFs on glutathione beads, 16-mer random dsDNA library, 0.1% formaldehyde crosslink after washing; high values mean tight binding
FEV = target: T1, FEV (Homo sapiens, UniProt Q99581 1-238); details: protein: recombinant; tags: N-terminal GST; dsDNA, one strand shown
T1 sequence: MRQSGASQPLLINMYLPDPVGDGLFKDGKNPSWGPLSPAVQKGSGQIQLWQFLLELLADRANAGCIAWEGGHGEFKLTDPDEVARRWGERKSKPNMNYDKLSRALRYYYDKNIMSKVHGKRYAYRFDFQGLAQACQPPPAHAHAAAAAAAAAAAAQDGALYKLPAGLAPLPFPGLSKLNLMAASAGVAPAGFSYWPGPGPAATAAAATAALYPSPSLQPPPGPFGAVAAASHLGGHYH
Summary of the method: (§1)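 Each value of binding signal is a hexamer's read frequency for a factor divided by the same hexamer's frequency in the tag-only sample. Barcoded, bead-captured GST fusions of human transcription factors made in yeast were pooled with that sample and incubated with 200 nmole of a random double-stranded 16-mer DNA library in Tris/NaCl/DTT/glycerol buffer at room temperature for 30 min. Washing, 0.1% formaldehyde crosslinking, proximity ligation, PCR and Illumina NextSeq500 sequencing followed.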

ETV5 = ETV5 (Homo sapiens, UniProt P41161 1-510); details: protein: recombinant; tags: N-terminal GST; dsDNA, one strand shown
Chain of ETV5 (P41161 whole entry): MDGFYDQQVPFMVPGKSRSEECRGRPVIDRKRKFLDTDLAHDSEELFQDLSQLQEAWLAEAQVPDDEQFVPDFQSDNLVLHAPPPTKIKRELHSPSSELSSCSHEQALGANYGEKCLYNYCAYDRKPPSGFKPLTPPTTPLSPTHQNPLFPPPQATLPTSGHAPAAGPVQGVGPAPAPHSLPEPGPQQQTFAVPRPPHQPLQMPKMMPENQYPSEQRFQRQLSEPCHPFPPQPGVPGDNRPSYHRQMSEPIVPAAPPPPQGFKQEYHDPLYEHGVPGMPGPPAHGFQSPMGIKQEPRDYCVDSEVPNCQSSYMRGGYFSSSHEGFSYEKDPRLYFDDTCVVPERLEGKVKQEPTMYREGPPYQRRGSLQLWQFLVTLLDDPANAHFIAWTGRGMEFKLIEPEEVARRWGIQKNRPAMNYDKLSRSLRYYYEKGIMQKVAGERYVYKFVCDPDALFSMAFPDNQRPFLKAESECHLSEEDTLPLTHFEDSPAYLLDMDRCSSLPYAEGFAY
Summary of the method: as §1

HSF1 = HSF1 (Homo sapiens, UniProt Q00613 1-529); details: protein: recombinant; tags: N-terminal GST; chain copies: 3; dsDNA, one strand shown
Chain of HSF1 (Q00613 whole entry): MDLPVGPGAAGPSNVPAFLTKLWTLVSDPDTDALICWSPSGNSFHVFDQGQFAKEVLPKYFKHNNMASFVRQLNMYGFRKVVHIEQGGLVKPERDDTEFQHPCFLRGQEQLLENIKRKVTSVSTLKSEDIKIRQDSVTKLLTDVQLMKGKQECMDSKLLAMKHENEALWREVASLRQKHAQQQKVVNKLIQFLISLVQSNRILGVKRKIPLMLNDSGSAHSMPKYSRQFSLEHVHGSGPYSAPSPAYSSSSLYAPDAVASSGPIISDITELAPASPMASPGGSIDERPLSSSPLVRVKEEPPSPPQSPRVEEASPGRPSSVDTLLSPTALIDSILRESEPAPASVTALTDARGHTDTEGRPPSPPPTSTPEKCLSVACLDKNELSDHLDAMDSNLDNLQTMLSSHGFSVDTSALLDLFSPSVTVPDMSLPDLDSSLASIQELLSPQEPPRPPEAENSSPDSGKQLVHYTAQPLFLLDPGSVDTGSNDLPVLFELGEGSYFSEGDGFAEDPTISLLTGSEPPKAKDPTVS
Summary of the method: as §1

SPIC = target: T2, SPIC (Homo sapiens, UniProt Q8N5J4 1-248); details: protein: recombinant; tags: N-terminal GST; dsDNA, one strand shown
T2 sequence: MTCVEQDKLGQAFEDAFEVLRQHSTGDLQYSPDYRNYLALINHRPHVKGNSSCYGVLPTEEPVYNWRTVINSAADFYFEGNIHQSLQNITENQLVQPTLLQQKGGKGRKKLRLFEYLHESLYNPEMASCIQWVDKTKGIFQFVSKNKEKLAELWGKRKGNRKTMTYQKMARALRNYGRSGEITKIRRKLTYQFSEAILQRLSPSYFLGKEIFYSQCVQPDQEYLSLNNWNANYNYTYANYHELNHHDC
Summary of the method: as §1

ELF4 = ELF4 (Homo sapiens, UniProt Q99607 1-663); details: protein: recombinant; tags: N-terminal GST; dsDNA, one strand shown
Chain of ELF4 (Q99607 whole entry): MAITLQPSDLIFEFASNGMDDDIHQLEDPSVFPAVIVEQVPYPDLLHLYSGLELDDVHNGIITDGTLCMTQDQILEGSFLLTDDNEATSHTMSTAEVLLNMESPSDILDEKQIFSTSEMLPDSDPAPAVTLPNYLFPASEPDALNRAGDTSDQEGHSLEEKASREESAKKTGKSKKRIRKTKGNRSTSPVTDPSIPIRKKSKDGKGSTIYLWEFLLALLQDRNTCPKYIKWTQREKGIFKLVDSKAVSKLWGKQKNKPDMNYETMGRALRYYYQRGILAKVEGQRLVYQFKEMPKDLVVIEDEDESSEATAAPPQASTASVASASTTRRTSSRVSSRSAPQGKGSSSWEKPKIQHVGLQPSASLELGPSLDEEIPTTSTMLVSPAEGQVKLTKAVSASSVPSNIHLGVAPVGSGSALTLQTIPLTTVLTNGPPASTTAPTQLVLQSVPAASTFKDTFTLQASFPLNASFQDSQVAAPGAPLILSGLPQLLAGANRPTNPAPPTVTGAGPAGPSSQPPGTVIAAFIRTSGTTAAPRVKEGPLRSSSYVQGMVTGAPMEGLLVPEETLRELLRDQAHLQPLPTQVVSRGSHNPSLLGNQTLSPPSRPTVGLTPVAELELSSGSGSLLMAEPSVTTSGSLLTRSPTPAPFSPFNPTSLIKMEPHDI
Summary of the method: as §1

ELK4 = target: T3, ELK4 (Homo sapiens, UniProt P28324-2 1-405); details: protein: recombinant; tags: N-terminal GST; dsDNA, one strand shown
T3 sequence: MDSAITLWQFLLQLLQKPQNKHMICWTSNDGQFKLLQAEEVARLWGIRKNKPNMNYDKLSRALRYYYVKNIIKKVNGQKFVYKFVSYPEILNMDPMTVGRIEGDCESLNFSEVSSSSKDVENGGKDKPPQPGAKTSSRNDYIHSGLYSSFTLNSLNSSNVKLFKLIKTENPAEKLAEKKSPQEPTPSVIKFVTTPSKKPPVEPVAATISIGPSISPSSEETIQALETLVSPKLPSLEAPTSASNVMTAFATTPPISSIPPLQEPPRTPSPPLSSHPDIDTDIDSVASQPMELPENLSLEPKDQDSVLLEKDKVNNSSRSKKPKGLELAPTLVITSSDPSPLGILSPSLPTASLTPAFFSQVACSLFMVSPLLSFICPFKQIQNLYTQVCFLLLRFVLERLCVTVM
Summary of the method: as §1

ETV2 = target: T4, ETV2 (Homo sapiens, UniProt O00321 1-342); details: protein: recombinant; tags: N-terminal GST; dsDNA, one strand shown
T4 sequence: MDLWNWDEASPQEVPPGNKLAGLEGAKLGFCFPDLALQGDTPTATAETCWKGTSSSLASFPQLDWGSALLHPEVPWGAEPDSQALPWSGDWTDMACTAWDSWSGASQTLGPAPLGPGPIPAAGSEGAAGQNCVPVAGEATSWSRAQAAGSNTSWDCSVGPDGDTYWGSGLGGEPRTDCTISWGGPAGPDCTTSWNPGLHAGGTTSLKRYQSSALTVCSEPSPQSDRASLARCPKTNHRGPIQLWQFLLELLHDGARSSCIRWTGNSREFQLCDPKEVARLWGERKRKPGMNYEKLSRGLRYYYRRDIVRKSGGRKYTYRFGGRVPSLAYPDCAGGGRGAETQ
Summary of the method: as §1

ELF3 = target: T5, ELF3 (Homo sapiens, UniProt P78545 1-371); details: protein: recombinant; tags: N-terminal GST; dsDNA, one strand shown
T5 sequence: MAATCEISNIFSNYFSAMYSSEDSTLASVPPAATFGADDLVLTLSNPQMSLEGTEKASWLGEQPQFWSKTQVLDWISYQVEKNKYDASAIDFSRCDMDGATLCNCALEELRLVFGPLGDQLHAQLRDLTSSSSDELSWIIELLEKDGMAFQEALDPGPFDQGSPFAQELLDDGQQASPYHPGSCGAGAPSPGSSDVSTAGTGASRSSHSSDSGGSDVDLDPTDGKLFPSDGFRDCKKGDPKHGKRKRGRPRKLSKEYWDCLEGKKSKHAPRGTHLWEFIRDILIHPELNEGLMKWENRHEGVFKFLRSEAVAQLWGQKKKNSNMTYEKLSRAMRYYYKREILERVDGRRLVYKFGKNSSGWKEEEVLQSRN
Summary of the method: as §1

CRX = CRX (Homo sapiens, UniProt O43186 1-299); details: protein: recombinant; tags: N-terminal GST; dsDNA, one strand shown
Chain of CRX (O43186 whole entry): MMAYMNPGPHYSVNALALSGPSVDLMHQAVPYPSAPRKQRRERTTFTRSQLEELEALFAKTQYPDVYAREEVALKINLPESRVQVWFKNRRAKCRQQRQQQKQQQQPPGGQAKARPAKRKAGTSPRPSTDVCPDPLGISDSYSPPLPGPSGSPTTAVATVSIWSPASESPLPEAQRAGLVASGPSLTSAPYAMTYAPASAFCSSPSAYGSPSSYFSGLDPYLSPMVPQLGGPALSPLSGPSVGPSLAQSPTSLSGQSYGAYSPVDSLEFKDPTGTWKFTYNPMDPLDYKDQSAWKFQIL
Summary of the method: as §1

ETV1 = ETV1 (Homo sapiens, UniProt P50549 1-477); details: protein: recombinant; tags: N-terminal GST; dsDNA, one strand shown
Chain of ETV1 (P50549 whole entry): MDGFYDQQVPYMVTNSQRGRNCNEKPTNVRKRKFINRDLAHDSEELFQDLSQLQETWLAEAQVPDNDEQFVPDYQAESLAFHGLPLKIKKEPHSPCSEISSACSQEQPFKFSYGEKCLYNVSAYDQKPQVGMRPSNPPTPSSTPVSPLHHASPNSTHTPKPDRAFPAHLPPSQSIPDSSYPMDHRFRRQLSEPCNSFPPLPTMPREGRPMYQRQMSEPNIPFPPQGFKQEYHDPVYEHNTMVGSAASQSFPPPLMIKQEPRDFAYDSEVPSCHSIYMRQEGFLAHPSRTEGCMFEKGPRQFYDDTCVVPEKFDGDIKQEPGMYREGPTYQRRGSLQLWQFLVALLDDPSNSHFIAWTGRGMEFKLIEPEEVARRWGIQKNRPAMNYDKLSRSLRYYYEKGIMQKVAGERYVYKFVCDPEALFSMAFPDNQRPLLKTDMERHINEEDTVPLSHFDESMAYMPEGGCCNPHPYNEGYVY
Summary of the method: as §1

ERF = target: T6, ERF (Homo sapiens, UniProt P50548 1-548); details: protein: recombinant; tags: N-terminal GST; dsDNA, one strand shown
T6 sequence: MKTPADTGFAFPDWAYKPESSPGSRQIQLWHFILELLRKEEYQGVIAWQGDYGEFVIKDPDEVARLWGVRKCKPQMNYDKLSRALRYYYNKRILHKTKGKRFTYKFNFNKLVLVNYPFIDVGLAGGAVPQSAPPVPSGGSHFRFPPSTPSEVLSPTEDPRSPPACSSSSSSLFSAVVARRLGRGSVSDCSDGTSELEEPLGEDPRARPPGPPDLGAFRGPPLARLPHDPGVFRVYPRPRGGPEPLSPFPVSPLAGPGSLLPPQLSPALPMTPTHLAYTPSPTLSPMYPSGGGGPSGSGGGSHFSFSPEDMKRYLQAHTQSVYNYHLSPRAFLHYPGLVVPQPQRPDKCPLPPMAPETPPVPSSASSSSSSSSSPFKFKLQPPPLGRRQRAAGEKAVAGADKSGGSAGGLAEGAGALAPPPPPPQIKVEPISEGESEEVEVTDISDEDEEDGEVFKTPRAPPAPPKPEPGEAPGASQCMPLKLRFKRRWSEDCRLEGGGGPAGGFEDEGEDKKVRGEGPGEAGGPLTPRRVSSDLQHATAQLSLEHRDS
Summary of the method: as §1

ETV3L = target: T7, ETV3L (Homo sapiens, UniProt Q6ZN32 1-361); details: protein: recombinant; tags: N-terminal GST; dsDNA, one strand shown
T7 sequence: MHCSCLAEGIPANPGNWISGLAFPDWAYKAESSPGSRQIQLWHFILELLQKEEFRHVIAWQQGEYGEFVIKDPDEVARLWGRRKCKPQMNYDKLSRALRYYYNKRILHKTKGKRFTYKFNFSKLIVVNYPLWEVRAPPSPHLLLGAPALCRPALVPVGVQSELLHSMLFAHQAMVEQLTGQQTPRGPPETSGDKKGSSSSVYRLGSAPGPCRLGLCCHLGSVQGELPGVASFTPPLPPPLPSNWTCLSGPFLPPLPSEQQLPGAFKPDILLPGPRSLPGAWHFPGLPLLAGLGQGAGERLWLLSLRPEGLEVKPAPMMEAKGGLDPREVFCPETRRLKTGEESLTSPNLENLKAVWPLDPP
Summary of the method: as §1

ETS2 = target: T8, ETS2 (Homo sapiens, UniProt P15036 1-469); details: protein: recombinant; tags: N-terminal GST; dsDNA, one strand shown
T8 sequence: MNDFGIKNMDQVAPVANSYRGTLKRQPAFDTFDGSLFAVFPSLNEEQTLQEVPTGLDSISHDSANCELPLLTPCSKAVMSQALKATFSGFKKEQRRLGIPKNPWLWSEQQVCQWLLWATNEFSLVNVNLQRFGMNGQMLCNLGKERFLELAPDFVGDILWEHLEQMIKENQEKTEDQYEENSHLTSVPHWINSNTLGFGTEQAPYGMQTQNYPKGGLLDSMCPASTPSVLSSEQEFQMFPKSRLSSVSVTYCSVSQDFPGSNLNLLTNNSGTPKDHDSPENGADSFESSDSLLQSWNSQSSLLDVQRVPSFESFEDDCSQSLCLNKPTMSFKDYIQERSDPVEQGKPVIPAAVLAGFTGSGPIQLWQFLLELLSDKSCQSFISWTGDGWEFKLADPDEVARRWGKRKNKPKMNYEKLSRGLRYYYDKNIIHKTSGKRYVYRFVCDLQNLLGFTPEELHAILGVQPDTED
Summary of the method: as §1

SPDEF = target: T9, SPDEF (Homo sapiens, UniProt O95238 1-335); details: protein: recombinant; tags: N-terminal GST; dsDNA, one strand shown
T9 sequence: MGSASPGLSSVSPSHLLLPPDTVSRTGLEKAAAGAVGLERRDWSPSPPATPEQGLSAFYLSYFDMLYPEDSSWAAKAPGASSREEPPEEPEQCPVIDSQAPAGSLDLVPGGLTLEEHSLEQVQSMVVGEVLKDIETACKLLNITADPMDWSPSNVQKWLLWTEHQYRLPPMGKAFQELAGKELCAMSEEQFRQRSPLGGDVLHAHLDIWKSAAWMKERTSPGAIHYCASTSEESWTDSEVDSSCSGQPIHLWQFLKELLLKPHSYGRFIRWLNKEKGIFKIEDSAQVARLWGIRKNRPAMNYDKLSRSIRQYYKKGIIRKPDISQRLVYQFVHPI
Summary of the method: as §1

ETV7 = target: T10, ETV7 (Homo sapiens, UniProt Q9Y603 1-341); details: protein: recombinant; tags: N-terminal GST; dsDNA, one strand shown
T10 sequence: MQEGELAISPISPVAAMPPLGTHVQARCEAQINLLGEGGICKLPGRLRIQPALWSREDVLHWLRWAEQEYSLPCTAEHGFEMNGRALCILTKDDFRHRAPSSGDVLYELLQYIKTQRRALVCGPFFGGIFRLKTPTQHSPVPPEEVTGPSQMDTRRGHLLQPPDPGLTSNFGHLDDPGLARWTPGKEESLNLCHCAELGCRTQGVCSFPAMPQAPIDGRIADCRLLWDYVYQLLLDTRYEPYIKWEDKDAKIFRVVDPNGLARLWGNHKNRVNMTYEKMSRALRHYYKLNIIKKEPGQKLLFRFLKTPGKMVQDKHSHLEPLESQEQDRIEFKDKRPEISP
Summary of the method: as §1

ELF5 = target: T11, ELF5 (Homo sapiens, UniProt Q9UKW6-2 1-255); details: protein: recombinant; tags: N-terminal GST; dsDNA, one strand shown
T11 sequence: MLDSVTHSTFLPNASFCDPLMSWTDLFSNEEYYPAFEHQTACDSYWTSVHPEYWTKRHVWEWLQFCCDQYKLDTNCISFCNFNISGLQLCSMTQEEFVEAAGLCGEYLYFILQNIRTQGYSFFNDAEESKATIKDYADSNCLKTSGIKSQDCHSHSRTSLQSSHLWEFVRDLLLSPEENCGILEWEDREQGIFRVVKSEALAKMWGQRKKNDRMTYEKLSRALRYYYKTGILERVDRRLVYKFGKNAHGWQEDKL
Summary of the method: as §1

ETV3 = target: T12, ETV3 (Homo sapiens, UniProt P41162-2 1-143); details: protein: recombinant; tags: N-terminal GST; dsDNA, one strand shown
T12 sequence: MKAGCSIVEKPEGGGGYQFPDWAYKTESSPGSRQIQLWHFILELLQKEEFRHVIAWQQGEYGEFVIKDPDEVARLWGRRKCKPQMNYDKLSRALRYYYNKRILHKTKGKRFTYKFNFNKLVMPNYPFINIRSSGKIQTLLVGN
Summary of the method: as §1

ETV6 = ETV6 (Homo sapiens, UniProt P41212 1-452); details: protein: recombinant; tags: N-terminal GST; dsDNA, one strand shown
Chain of ETV6 (P41212 whole entry): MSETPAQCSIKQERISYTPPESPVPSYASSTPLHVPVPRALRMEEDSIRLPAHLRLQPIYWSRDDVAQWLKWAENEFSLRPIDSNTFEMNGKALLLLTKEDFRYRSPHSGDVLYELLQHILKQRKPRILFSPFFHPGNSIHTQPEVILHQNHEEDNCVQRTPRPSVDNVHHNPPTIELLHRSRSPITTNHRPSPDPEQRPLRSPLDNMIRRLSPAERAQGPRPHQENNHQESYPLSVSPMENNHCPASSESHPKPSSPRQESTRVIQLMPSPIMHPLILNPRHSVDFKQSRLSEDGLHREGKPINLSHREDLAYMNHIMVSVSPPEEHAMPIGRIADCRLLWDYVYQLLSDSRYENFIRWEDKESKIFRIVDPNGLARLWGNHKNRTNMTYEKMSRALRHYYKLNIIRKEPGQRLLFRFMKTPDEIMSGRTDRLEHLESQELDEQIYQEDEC
Summary of the method: as §1

TTCGTC
binding signal (FEV): 1.21 fold enrichment (6-mer frequency, TF over GST control)
binding signal (ETV5): 1.33 fold enrichment (6-mer frequency, TF over GST control)
binding signal (HSF1): 1.25 fold enrichment (6-mer frequency, TF over GST control)
binding signal (SPIC): 1.23 fold enrichment (6-mer frequency, TF over GST control)
binding signal (ELF4): 1.29 fold enrichment (6-mer frequency, TF over GST control)
binding signal (ELK4): 1.41 fold enrichment (6-mer frequency, TF over GST control)
binding signal (ETV2): 1.33 fold enrichment (6-mer frequency, TF over GST control)
binding signal (ELF3): 1.39 fold enrichment (6-mer frequency, TF over GST control)
binding signal (CRX): 1.09 fold enrichment (6-mer frequency, TF over GST control)
binding signal (ETV1): 1.26 fold enrichment (6-mer frequency, TF over GST control)
binding signal (ERF): 1.36 fold enrichment (6-mer frequency, TF over GST control)
binding signal (ETV3L): 1.23 fold enrichment (6-mer frequency, TF over GST control)
binding signal (ETS2): 1.31 fold enrichment (6-mer frequency, TF over GST control)
binding signal (SPDEF): 1.29 fold enrichment (6-mer frequency, TF over GST control)
binding signal (ETV7): 1.22 fold enrichment (6-mer frequency, TF over GST control)
binding signal (ELF5): 1.18 fold enrichment (6-mer frequency, TF over GST control)
binding signal (ETV3): 1.31 fold enrichment (6-mer frequency, TF over GST control)
binding signal (ETV6): 1.23 fold enrichment (6-mer frequency, TF over GST control)
